In PubChem BioAssay AID449768 (Vanderbilt High Throughput Screening Facility, 2010):
Out of some 110,000 compounds screened, about 1,400 (1.3%) were called active. The sample as a whole holds a higher share of actives than the screen did. Values without a mark were called inactive.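 The calls were made as follows: active = Z score or B-score, a plate-position-corrected score, falls beyond the plate's 99.7% confidence bounds, in either direction; inactive = both scores lie inside the 99.7% bounds.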

target: Sodium-dependent dopamine transporter (Homo sapiens) (UniProt Q01959); experiment: modulators of human DAT uptake with cocaine – cell-based, LLC-PK1 hDAT, [14C]-dopamine uptake, MLSMR, cocaine antagonist project, primary screen (AID 449768); details: LLC-PK1 hDAT cells, [14C]-dopamine uptake with cocaine IC80; at 10 µM; actives deviate in either direction;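 also: scored against the spread of the other compound wells on the same plate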
Sequence (Q01959 whole entry, looked up): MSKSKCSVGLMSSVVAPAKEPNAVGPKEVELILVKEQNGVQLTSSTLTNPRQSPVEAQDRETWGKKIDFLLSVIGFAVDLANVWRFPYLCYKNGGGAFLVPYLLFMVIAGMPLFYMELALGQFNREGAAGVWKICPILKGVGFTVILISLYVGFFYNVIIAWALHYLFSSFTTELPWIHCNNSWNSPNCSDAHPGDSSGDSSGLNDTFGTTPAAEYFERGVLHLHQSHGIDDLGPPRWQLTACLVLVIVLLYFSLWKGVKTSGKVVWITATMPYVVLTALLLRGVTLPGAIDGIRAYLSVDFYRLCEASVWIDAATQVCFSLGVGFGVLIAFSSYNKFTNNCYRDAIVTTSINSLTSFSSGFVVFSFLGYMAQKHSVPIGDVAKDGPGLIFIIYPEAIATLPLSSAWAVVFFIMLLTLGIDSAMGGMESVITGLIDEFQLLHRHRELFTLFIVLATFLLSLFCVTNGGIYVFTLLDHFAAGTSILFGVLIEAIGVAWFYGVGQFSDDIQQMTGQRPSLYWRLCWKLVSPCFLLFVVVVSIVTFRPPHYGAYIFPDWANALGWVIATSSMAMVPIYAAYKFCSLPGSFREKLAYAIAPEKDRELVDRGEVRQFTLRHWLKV

Row | SMILES | B-score
1 | N/C(=N\OC(=O)Nc1ccc(Cl)c(Cl)c1)c1ncc(C(F)(F)F)cc1Cl | 0.438
2 | Cc1nnc(NC(=O)Nc2ccc(Cl)c(Cl)c2)s1 | -0.308
3 | Cc1ccc(-n2c(C)cc(/C=C(\C#N)C(=O)NCC3CCCO3)c2C)cc1 (centres undefined) | 3.1 (active)
4 | C/C=C(/C)C(=O)Nc1cccc(C2=NOC3(C2)C[C@@H](C(N)=O)N(C(=O)C2(C)CC2)C3)c1 (some centres undefined) | -0.445
5 | Cc1ccc(CNC(=O)c2ccc3c(c2)S(=O)(=O)c2ccccc2C3=O)cc1 | 0.00832
6 | CNC(=O)c1[nH]cnc1C(=O)N[C@@H](CC(C)C)C(=O)OCc1ccccc1 | -0.0072
7 | O=C1c2ccccc2S(=O)(=O)c2cc(N3CCN(c4ccccn4)CC3)ccc21 | 0.34
8 | COc1ccccc1NC(=O)CSc1nnc(C)n1CC1CCCO1 (centres undefined) | -0.675
9 | Cc1noc(C)c1CSCC(=O)Nc1nc2ccc(Oc3ccccc3)cc2s1 | 3.18 (active)
10 | Cc1c(NC(=O)C(C)OC(=O)c2cc3c4ccccc4n(C)c3s2)c(=O)n(-c2ccccc2)n1C (centres undefined) | 4.67 (active)
11 | CC(=O)Oc1ccccc1C(=O)Nc1ncc([N+](=O)[O-])s1 | -5.94 (active)
12 | COC(C[C@@H](O)[C@H](C)[C@H](O)COCc1ccccc1)OC | -0.281
13 | c1ccc(-c2[nH]ncc2-c2nc3ccccc3[nH]2)cc1 | 0.018
14 | Cc1ccc2nc(NC(=O)C3CCN(S(=O)(=O)c4ccc5c(c4)oc(=O)n5C)CC3)sc2c1 | -0.00508
15 | O=C(CCN1C(=O)c2ccccc2C1=O)NCCN1CCOCC1 | -0.649
16 | COCC(=O)Nc1nnc(COc2ccccc2)s1 | -0.411
17 | CC(C)(C)CN1C(=O)C(=O)NC[C@H]1Cc1cccc2ccccc12 | 1.91
18 | O=C(NCc1ccccc1)C1=C[C@@H](c2ccccc2)C[C@@H](OCCCCO)O1 | 0.736
19 | CCOC(=O)c1sc(N(Cc2ccccc2)C(=O)CN2C(=O)CN(C)C2=O)nc1C | 4.19 (active)
20 | O=C(Cn1cnc2c(cnn2-c2ccccc2)c1=O)NCc1ccccc1 | -0.925
21 | CC[C@@H](C)[C@@H](C(=O)N1CCN(C(=O)OC(C)(C)C)CC1)n1cc(CCC(=O)O)nn1 | -0.83
22 | CC/C=C/C(=O)N1CC2(CC(c3cccc(NC(=O)CC)c3)=NO2)C[C@H]1C(N)=O (some centres undefined) | 0.271
23 | CC(C)n1cnc2c(Nc3cccc(Cl)c3)nc(N(CCO)CCCO)nc21 | 0.4
24 | CCCOc1ccccc1C1CC(=O)Nc2cc3c(cc21)OCO3 (centres undefined) | -1.06
